Measured values taken from PubChem BioAssay.
Activity calls are given as the source filed them. Unless noted, how the calls were made is not given here.

Key:
[1] = compounds binding Alexa647 anti-His antibody – biochemical, small-molecule microarray, 635 nm fluorescence, artefact control for SMM control protein annotation, primary screen (AID 1128); conditions: higher = more signal;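 further: score merges feature fluorescence with signal-to-noise for each printed compound spot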
[2] = test system: Human papillomavirus type 1a E7 protein (residues 1-88); assay: HPV1a E7 small-molecule binders, primary screen, biochemical, small-molecule microarray, residues 1-88, 635 nm (AID 1129); conditions: small-molecule microarray binding, fluorescence 635 nm; higher = more signal
[3] = target: Focal adhesion kinase 1 (Homo sapiens) (UniProt Q05397); assay: PTK2 protein binding on printed compound slides – biochemical, small-molecule microarray, 635/667 nm fluorescence, BSA, DTT, primary screen (AID 1130); conditions: 635 nm fluorescence, higher = more signal;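 further: composite of spot emission at 667 nm and signal to noise over triplicate slides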
Chain of Focal adhesion kinase 1 (Homo sapiens) (Q05397 whole entry, looked up): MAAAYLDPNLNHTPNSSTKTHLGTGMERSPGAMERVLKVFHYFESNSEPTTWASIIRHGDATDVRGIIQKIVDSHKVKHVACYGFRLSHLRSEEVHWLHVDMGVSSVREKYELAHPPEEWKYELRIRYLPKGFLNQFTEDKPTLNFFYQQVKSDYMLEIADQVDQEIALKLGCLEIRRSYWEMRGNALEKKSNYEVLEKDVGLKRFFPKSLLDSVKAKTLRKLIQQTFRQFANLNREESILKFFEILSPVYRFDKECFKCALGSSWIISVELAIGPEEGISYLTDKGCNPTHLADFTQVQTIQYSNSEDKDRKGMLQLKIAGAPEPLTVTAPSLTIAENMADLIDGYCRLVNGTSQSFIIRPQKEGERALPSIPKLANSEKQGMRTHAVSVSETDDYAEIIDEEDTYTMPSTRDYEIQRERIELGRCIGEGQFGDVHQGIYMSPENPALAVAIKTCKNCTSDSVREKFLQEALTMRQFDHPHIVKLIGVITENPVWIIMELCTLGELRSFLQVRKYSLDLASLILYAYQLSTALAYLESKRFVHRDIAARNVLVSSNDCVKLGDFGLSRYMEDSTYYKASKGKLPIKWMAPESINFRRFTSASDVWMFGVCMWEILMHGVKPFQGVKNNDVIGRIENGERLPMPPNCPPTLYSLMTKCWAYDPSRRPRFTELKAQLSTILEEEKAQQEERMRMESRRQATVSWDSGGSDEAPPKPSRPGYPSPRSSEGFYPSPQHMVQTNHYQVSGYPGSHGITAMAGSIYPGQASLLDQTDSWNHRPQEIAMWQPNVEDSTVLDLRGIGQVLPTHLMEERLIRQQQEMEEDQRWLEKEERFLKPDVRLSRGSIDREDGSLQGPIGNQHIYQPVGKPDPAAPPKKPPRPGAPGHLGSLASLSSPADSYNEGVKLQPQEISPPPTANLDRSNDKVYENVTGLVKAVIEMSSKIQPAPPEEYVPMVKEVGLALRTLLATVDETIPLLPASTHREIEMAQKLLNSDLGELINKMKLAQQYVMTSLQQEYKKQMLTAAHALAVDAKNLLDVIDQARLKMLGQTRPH

[4] = test system: Fibrinogen (Alexa647-labelled); assay: Alexa647-fibrinogen binding to printed small molecules – biochemical, small-molecule microarray, 635/667 nm fluorescence, artefact control for SMM control-protein annotation, profiling panel (AID 1131); conditions: fibrinogen-A647 binding fluorescence, higher = more signal;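 further: z-score merges 667 nm fluorescence with per-spot signal-to-noise over triplicate slides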
[5] = target: Follistatin (Homo sapiens) (UniProt P19883); assay: FST protein binding to printed compounds – biochemical, small-molecule microarray, 635/667 nm fluorescence, primary screen (AID 1132); conditions: 635 nm fluorescence, higher = more signal
Chain of Follistatin (Homo sapiens) (P19883 whole entry, looked up): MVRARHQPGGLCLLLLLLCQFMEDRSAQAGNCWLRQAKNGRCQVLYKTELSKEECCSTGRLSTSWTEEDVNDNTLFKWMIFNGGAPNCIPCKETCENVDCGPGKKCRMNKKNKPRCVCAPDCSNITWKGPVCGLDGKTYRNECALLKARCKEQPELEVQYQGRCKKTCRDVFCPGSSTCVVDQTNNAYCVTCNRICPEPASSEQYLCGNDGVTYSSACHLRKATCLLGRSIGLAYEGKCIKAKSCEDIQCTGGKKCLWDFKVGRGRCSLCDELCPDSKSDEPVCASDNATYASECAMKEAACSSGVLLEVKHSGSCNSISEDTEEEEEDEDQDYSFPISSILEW

[6] = target: Fibroblast growth factor 2 (Homo sapiens) (UniProt P09038); assay: basic fibroblast growth factor binding to printed compounds – biochemical, small-molecule microarray, 635/667 nm fluorescence, primary screen (AID 1133); conditions: FGF2, fluorescence 635/667, higher = more signal
Chain of Fibroblast growth factor 2 (Homo sapiens) (P09038 whole entry, looked up): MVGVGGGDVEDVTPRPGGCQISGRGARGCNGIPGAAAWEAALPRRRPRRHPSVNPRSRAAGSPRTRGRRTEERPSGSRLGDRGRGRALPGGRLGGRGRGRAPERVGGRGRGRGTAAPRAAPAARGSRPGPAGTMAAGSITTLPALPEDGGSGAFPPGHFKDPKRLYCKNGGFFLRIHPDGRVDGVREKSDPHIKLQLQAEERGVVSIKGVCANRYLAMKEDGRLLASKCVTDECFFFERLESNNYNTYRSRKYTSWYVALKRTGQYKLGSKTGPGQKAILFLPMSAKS

[7] = JC-1 mitochondrial potential readout, lung cancer cells – cell-based, A549, JC-1 fluorescence, basal, 24 h, 100 nL, profiling panel (AID 1138); conditions: higher = more signal;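 further: A549 lung adenocarcinoma cells under basal conditions with no added stimulus; test concentration not given here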
Lefty1 = Lefty1 protein binding to printed compounds – biochemical, small-molecule microarray, 635/667 nm fluorescence, primary screen (AID 1139); conditions: fluorescence 635/667, higher = more signal
[8] = test system: wheat germ agglutinin (Triticum aestivum), Alexa647-labelled; assay: Alexa647-WGA lectin binding to printed small molecules – biochemical, small-molecule microarray, 635/667 nm fluorescence, artefact control for SMM control-protein annotation, profiling panel (AID 1140); conditions: WGA-A647 binding, 635 nm fluorescence, higher = more signal;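 further: score merges 667 nm feature emission with signal to noise over triplicate slides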
[9] = target: Luciferin 4-monooxygenase (Photinus pyralis) (UniProt P08659); assay: inhibition of purified Photinus pyralis luciferase – biochemical, luminescence, purified enzyme, 2006 set, primary screen (AID 1141); conditions: purified firefly luciferase, SteadyGlo luminescence, 30 min; higher = more signal, called active from +8 up or from −8 down;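 further: cell-free assay with purified firefly luciferase at 100 ng per well in PBS; test concentration not given here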
Chain of Luciferin 4-monooxygenase (Photinus pyralis) (P08659 whole entry, looked up): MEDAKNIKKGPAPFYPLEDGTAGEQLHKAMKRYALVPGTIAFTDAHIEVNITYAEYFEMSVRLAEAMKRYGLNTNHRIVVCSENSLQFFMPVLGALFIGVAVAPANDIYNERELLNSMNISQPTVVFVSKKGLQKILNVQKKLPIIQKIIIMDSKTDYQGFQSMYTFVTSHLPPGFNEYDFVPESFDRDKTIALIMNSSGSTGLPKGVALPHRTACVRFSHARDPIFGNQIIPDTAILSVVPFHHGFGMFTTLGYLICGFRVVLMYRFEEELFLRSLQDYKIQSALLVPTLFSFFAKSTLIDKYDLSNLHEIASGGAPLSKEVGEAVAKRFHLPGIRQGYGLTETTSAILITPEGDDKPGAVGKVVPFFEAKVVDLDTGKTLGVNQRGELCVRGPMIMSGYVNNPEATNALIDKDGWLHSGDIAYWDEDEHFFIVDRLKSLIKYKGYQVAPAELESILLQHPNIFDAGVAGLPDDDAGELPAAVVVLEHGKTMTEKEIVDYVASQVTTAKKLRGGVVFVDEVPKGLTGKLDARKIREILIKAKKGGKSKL

[10] = test system: Wnt5a (protein binding on small-molecule microarray); assay: small molecules binding Wnt5a protein – biophysical, small-molecule microarray, 635/667 nm fluorescence, primary screen (AID 1142); conditions: 635 nm fluorescence, higher = more signal;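 further: fluorescence read at 667 nm with signal to noise per printed feature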
[11] = ATP-based viability of Huh7 replicon cells – cell-based, CellTiter-Glo luminescence, basal, 48 h, cytotoxicity control for HCV replication inhibitor project, primary screen (AID 1143); conditions: higher = more signal, called active from +8 up or from −8 down;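 further: Huh7 hepatoma cells carrying a hepatitis C replication reporter with no stimulus; test concentration not given here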
[12] = Pseudomonas biofilm growth suppression – PAO1 strain, BacTiter-Glo luminescence, LB-PBS, primary screen (AID 1144); conditions: P. aeruginosa PAO1 biofilm, 12 h, higher = more signal
[13] = basal CRE-LacZ reporter activity in PC12 – cell-based, unstimulated, primary screen (AID 1145); conditions: no forskolin, luminescence, 4.5 h, higher = more signal, called active from +8 up or from −8 down
[14] = forskolin-driven CRE-LacZ activity in PC12 – cell-based, CRE-LacZ reporter, forskolin-stimulated, primary screen (AID 1146); conditions: luminescence, 4.5 h, higher = more signal, called active from +8 up or from −8 down;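 further: PC12 cells with 6xCRE LacZ reporter stimulated by forskolin 10 µM; beta-galactosidase reporter signal reflecting CREB driven transcription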
[15] = target: Streptavidin (Streptomyces avidinii) (UniProt P22629); assay: compounds binding control protein streptavidin – biophysical, small-molecule microarray, 635/667 nm fluorescence, artefact control for SMM compound annotation, primary screen (AID 1147); conditions: higher = more signal;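 further: signal reflects streptavidin binding to arrayed compounds as a control protein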
Chain of Streptavidin (Streptomyces avidinii) (P22629 whole entry, looked up): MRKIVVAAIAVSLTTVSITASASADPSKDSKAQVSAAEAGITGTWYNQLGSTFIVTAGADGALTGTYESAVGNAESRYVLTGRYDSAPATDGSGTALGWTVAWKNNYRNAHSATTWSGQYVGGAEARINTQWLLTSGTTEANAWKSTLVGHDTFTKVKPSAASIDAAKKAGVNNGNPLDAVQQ

[16] = probe aInhba binding on compound microarray – biochemical, small-molecule microarray, 635/667 nm fluorescence, primary screen (AID 1148); conditions: higher = more signal;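 further: score merges 667nm spot fluorescence with signal-to-noise for antibody binding to printed compounds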
Torsin-1A (Homo sapiens) [17] = target: Torsin-1A (Homo sapiens) (UniProt O14656); assay: TOR1A wild-type binding on microarray – cell lysate, small-molecule microarray, lysate, 635/667 nm, primary screen (AID 1149); conditions: COS7 hTOR1A-WT lysate, 635 nm fluorescence, higher = more signal
Chain of Torsin-1A (Homo sapiens) (O14656 whole entry, looked up): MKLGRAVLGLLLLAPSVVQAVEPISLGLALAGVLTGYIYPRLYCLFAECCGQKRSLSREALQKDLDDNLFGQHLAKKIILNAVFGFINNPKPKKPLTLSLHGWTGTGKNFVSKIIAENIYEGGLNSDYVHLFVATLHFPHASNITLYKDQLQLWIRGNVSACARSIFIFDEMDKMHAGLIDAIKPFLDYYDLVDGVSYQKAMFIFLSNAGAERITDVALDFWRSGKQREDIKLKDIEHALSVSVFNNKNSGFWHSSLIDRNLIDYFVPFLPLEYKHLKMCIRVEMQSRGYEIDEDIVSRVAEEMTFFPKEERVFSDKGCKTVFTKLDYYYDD

Torsin-1A (Homo sapiens) [18] = target: Torsin-1A (Homo sapiens) (UniProt O14656); assay: torsin A mutant lysate binding on microarrays – cell lysate, small-molecule microarray, COS7 lysate, 635/667 nm fluorescence, primary screen (AID 1150); conditions: COS7 hTOR1A mutant lysate, 635 nm fluorescence, higher = more signal;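 further: score pools 667 nm emission and signal to noise measuring lysate protein binding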
[19] = test system: Sonic hedgehog protein (Shh); assay: Sonic hedgehog microarray binding compounds – biochemical, small-molecule microarray, 635/667 nm fluorescence, primary screen (AID 1151); conditions: 635 nm fluorescence, higher = more signal;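 further: Shh protein binding to compounds spotted on small-molecule microarray slides; score combines spot fluorescence intensity with signal-to-noise across triplicate slides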

SMILES	composite z-score [1]	composite z-score [2]	composite z-score [3]	composite z-score [4]	composite z-score [5]	composite z-score [6]	z-score [7]	composite z-score (Lefty1)	composite z-score [8]	z-score [9]	composite z-score [10]	z-score [11]	z-score [12]	z-score [13]	z-score [14]	composite z-score [15]	composite z-score [16]	composite z-score (Torsin-1A (Homo sapiens) [17])	composite z-score (Torsin-1A (Homo sapiens) [18])	composite z-score [19]
O=C1O[C@H](c2ccccc2)[C@H](c2ccccc2)N2[C@H]1[C@@H](C(=O)O)[C@]1(C(=O)Nc3ccc(C#CC4(O)CCCCCC4)cc31)[C@H]2c1ccc(OCCO)cc1	1.5	1.25	0.115	0.979	0.196	-0.333	-1.42	0.473	0.942	-2.75 (inactive)	-0.0477	-0.551 (inactive)	-1.01 (inactive)	5.5 (inactive)	14.7 (active)	1.52	0.122	0.477	0.617	0.258
COc1ccc(CCNC(=O)[C@@]2(Sc3ccc(C)cc3)CC(=O)N(Cc3ccccc3Cl)[C@@H]2c2ccc(CO)cc2I)cc1	2.25	0.349	-0.0568	0.35	1.03	0.664	2.03	-0.954	0.593	0.674 (inactive)	-0.234	-2.2 (inactive)	0.0319 (inactive)	0.569 (inactive)	1.12 (inactive)	-0.539	0.12	-0.794	-0.491	0.153
C=CC[C@@]1(C(=O)NCC(O)CO)N=C(c2ccc(OCCCO)cc2)O[C@@H]1c1ccccc1N=[N+]=[N-] (stereo not given in full)	2.92	1.12	-0.121	0.415	0.849	-0.0851	-0.921	0.003	1.12	-11.2 (active)	0.147	-4.04 (inactive)	-0.281 (inactive)	0.573 (inactive)	-0.815 (inactive)	1.02	0.246	1.4	1.48	-0.0776
O=C1OCCC/C=C\[C@H]2OC34C=CCN(Cn5nnc6ccccc65)C(=O)[C@H]3N(CCCCCO)C(=O)[C@@H]4C12 (stereo not given in full)	0.123	-0.654	-0.43	-1.02	-0.31	-1.16	0.248	-0.204	-1.03	0.786 (inactive)	-0.883	-0.19 (inactive)	-0.477 (inactive)	-0.35 (inactive)	-0.26 (inactive)	-1.21	-0.0762	-2.35	-0.736	0.436
COc1cc(CO)ccc1OC(C)=O	0.529	0.741	0.315	0.555	1.07	0.502	1.54	0.636	0.243	-0.743 (inactive)	0.226	-2.07 (inactive)	-0.433 (inactive)	0.0918 (inactive)	-0.874 (inactive)	0.683	-0.308	0.867	0.388	1.05
COC(=O)C(CC#Cc1ccc2c(c1)[C@]1(C(=O)N2)[C@H](c2ccc(OCCO)cc2)N2[C@H](c3ccccc3)[C@H](c3ccccc3)OC(=O)[C@H]2[C@@H]1C(=O)NC[C@H](O)c1ccccc1)C(=O)OC	1.06	1.23	0.751	0.849	0.966	0.387	-0.816	0.346	1.16	-1.67 (inactive)	0.593	-1.17 (inactive)	-0.923 (inactive)	0.0384 (inactive)	-0.926 (inactive)	0.472	0.0442	0.413	0.532	1.4
C=C(COC)C(=O)CC[C@@H](OC(=O)c1cccnc1)c1ccc(CO)o1	-0.131	0.0982	-0.111	0.39	1.18	1.46	0.217	0.911	-0.0265	-2.05 (inactive)	0.345	-0.336 (inactive)	-0.0359 (inactive)	0.611 (inactive)	0.114 (inactive)	-0.022	-0.0675	0.247	-0.332	1.6
CN(C)C(=O)[C@@]1(CCC(=O)OC(C)(C)C)N=C(c2ccc(OCCCO)cc2)O[C@H]1c1ccccc1	3.44	1.11	0.384	0.65	0.381	-0.309	-0.457	-0.943	0.798	-0.874 (inactive)	0.257	-4.42 (inactive)	-0.573 (inactive)	0.195 (inactive)	-1.4 (inactive)	0.0732	0.776	0.635	1.74	-0.467
CC(C)c1ccc(NN2C(C(O)c3ccc(N(C)C)cc3)C=CC3C(=O)N(c4ccccc4)C(=O)C32)cc1 (stereo not given)	0.435	1.24	0.0061	0.96	1.25	-0.321	0.594	0.273	0.923	-0.943 (inactive)	0.125	-1.1 (inactive)	-0.666 (inactive)	-0.133 (inactive)	0.856 (inactive)	1.76	0.268	0.074	0.658	-0.0206
[N-]=[N+]=NCc1ccccc1[C@@H]1OC(c2ccc(OCCCO)cc2)=N[C@]1(Cc1ccccc1N=[N+]=[N-])C(=O)NCc1ccccc1	0.512	1.17	0.562	0.198	1.28	0.578	0.249	0.621	0.421	-5.2 (inactive)	0.378	-3 (inactive)	-0.433 (inactive)	-0.193 (inactive)	-1.02 (inactive)	0.942	-0.0006	0.819	0.191	1.51
